Rows were chosen to be rich in hits. Some 21% of all compounds tested hit in one or more screens of this group.
Shiga toxin inh: inhibitors of Shiga toxin in Vero cells. inhibition, % at 38.7 µM. Vero cells, Shiga toxin protein synthesis inhibition reporter. actives 9.2% (n = 290,000); in the data active = inhibition mostly above about 28%, no sharp cut-off; inactive = mostly below about 43%; also: 0% is about no effect
NS1 inh: inhibitors of influenza NS1 protein function | Potency, µM (series often up to 46.1 µM), for inactives: at the highest dose activity, positive = more growth | actives 0.4% (n = 270,000) | AID 2326; calls by dose curve; also: potency is read from the fitted curve at half-maximal effect; actives are rising curves; nearly all actives have a fitted effect of over 50% in size
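Compounds were scored for reversing the slow growth caused by influenza A NS1 in S. cerevisiae, measured by optical density at 600 nm. Assay medium contained 2% galactose at pH 6.0; NS1-free yeast of the same strain were the positive control.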
Sm TGR block: S. mansoni TGR enzyme inhibition; Q962Y6; purified TGR, DTNB reduction, TNB absorbance 405 nm; Potency, µM (doses to about 114 µM), without a hit: at the top dose activity change, negative = inhibition, hits mostly inhibitors; actives 3% (n = 360,000); also: potency is read from the fitted curve at half-maximal effect; % is scaled to controls: 0 for no effect and ±100 for the full control effect; nearly all actives have a fitted effect of over 60% in size
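Kinetic colorimetric format: TGR-catalysed, NADPH-driven DTNB reduction monitored via TNB absorbance. Enzyme dispensed at 20 nM; compound exposure 15 min at room temperature before reaction start.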
Pf growth 96h: inhibits malaria parasite growth, 96 h | AID 504834 | actives 6.9% (n = 320,000) | P. falciparum luciferase reporter growth, 96 h | Potency, µM (doses to about 28.7 µM), for inactives: at the top dose activity change, negative = inhibition, most hits filed as inhibitors; also: potency is read from the fitted curve at half-maximal effect; % is scaled to controls: 0 for no effect and ±100 for the full control effect
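Plates of compound plus infected erythrocytes (2% hematocrit, 0.05% parasitemia final) incubate 96 hours, 37 C, 5% CO2. Detection reagent added; reduced luminescence from the parasites' luciferase reporter flags inhibition.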
Pf growth 48h: inhibits P. falciparum growth in the first generation, 48 h; P. falciparum luciferase growth in erythrocytes, 48 h; Potency, µM (highest dose often 28.7 µM), without a hit: at the top dose activity change, negative = inhibition, most hits filed as inhibitors; actives 5.9% (n = 310,000); AID 504832; also: potency is read from the fitted curve at half-maximal effect; % is scaled to controls: 0 for no effect and ±100 for the full control effect
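First compound was added to culture medium, then infected red cells at 0.1% parasitemia and 2% hematocrit (final). After incubation at 37 C under 5% CO2, luciferase detection reagent was dispensed and light output recorded.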
CHX counter: counter-screen hit for Shiga toxin inhibitors, cycloheximide; max response, %; actives 12% (n = 300,000); AID 2314; cell reporter, cycloheximide protein synthesis inhibition counterscreen; in the data active = max response mostly above about 13%, no sharp cut-off; inactive = mostly below about 14%; also: read at 38.3 µM for the half of the compounds with a filed dose; 0% is about no effect
Numbers without * were called inactive. Unless noted, calls follow the shape of the dose curve; as a rule, active = well fitted curve in the direction sought with a large enough effect; inconclusive = small, poorly fitted or top-dose-only effect, or another doubt; inactive = no such curve, though single readings can be large; an effect the other way counts as inactive or inconclusive.

For O=C1c2[nH]nc(-c3ccccc3O)c2C(c2ccc(F)cc2)N1CCO (centres undefined) the results were Sm TGR block 7%.
For Cc1cccc(/C=N/NC(=O)c2cccc(NC(=O)c3ccccc3)c2)n1 the results were Shiga toxin inh 27, NS1 inh 3%, Sm TGR block 15%, Pf growth 96h 26%, Pf growth 48h -4% and CHX counter 14*.
For CN(C)c1nc(N)nc(-c2nc3ccccc3s2)n1 the results were Shiga toxin inh 101*, NS1 inh -7%, Sm TGR block -2%, Pf growth 48h 136% and CHX counter 39*.
Screening COC(=O)c1ccccc1NC(=O)c1cc([N+](=O)[O-])nn1Cc1ccccc1 returned Shiga toxin inh -11, NS1 inh 4%, Sm TGR block 6%, Pf growth 96h 0.66µM*, Pf growth 48h -4% and CHX counter -1.
`COc1ccc(/C=C/C(=O)Nc2ccc(OC)nc2)cc1` gave Shiga toxin inh 44, NS1 inh -29%, Sm TGR block 7%, Pf growth 96h inconclusive, Pf growth 48h inconclusive and CHX counter 19.
For CSc1ccccc1NC(=O)COc1ccc(Cl)cc1C the results were Shiga toxin inh 48*, NS1 inh -6%, Sm TGR block 7%, Pf growth 96h 6%, Pf growth 48h -9% and CHX counter 40*.
Screening Nc1c(C(=O)Nc2ccccc2Cl)c2ccccn2c1C(=O)c1ccc(Cl)cc1 returned Sm TGR block 12%.
Oc1cc2c(cc1CN1CCN(c3ncccn3)CC1)OCO2 was read as Shiga toxin inh -11, NS1 inh -10%, Sm TGR block 1µM*, Pf growth 96h 10%, Pf growth 48h 2% and CHX counter 1.
Screening CNC(=O)/C(C#N)=C/c1c(N2CCN(c3ccc(OC)cc3)CC2)nc2c(C)cccn2c1=O returned Shiga toxin inh -6, NS1 inh 6%, Sm TGR block 5%, Pf growth 96h inconclusive, Pf growth 48h inconclusive and CHX counter -6.
`CCN1CCN(c2cc(C)c3cc(NC(=O)c4ccc5c(c4)OCO5)ccc3n2)CC1` gave Shiga toxin inh -8, NS1 inh -9%, Sm TGR block -9%, Pf growth 96h -5%, Pf growth 48h 3.3µM* and CHX counter -2.
Cc1ccc(NC2=C(Cl)C(=O)c3ccccc3C2=O)cc1 was read as Shiga toxin inh 70*, NS1 inh 11%, Sm TGR block 3.5µM*, Pf growth 96h 216%, Pf growth 48h 79% and CHX counter 25*.
For COC(=O)c1ccc(C(=O)N=c2sccn2C)cc1 the results were Shiga toxin inh 79*, NS1 inh -8%, Sm TGR block -5%, Pf growth 96h 143%, Pf growth 48h 93% and CHX counter 40*.
`CC(C)CCOc1ccc(Oc2nc(N(C)C)nc(N(C)C)n2)nn1` gave Sm TGR block -2%.
CCCC(C(=O)NC1CCCC1)N(Cc1ccccc1)C(=O)c1snc(C(N)=O)c1N (centres undefined) was read as Shiga toxin inh 2, NS1 inh -12%, Sm TGR block 5%, Pf growth 96h 32%, Pf growth 48h inconclusive and CHX counter -3.
`CCOC(=O)N1CCC(NC(=O)c2ccc3c(c2)N(C)C(=O)/C(=C/c2cccc(OC)c2)S3)CC1` gave Shiga toxin inh -7, NS1 inh 9%, Sm TGR block -12%, Pf growth 96h 4%, Pf growth 48h inconclusive and CHX counter -3.
`CCCCc1nn2c(=O)cc(COC(=O)CNC(=O)COc3ccc(C)cc3)nc2s1` gave Sm TGR block -4%.
Nc1nc(N)c2ncc(C(=O)CCc3ccccc3)nc2n1 was read as Shiga toxin inh -11, NS1 inh -2%, Pf growth 96h -4%, Pf growth 48h 0% and CHX counter -3.
Cc1cccc(-n2ncc3c(N4CCN(c5ccccc5)CC4)ncnc32)c1 was read as Sm TGR block 4%.
Screening CC(=O)Nc1cccc(C(=O)N/N=C/c2ccc(F)cc2)c1 returned Shiga toxin inh 83*, NS1 inh 4%, Sm TGR block 4%, Pf growth 96h inconclusive, Pf growth 48h 162% and CHX counter 34*.
